Source: PubChem (National Center for Advancing Translational Sciences (NCATS))
This is a sample that favours compounds with a hit; in the whole collection about 2.4% have one here.
D2 PAM-1: positive allosteric modulators of human D2 dopamine receptor; hit rate 0.34% among 340,000; P14416; HEK293 T-REx D2, calcium flux, EC20 dopamine potentiation; potentiation, % at 10 µM;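 active means potentiation over 3 SD above the plate norm, cut at about 30% in these data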; further: 0% is about no effect
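Using a no-wash calcium dye in inducible, force-coupled HEK293 Trex cells expressing D2, we tracked fluorescence each second for 180 s after compound, then for 180 s after EC20 dopamine to detect augmented signalling.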
D2 PAM-2: positive allosteric modulators of human D2 dopamine receptor. P14416. DiscoveRx D2 beta-arrestin cells, luminescence, 90 min; 100% = 57 uM dopamine signal. potentiation, % (concentration not given with the values). hit rate 0.23% among 360,000. AID 624464; in the data active means potentiation above about 50%; inconclusive means mostly about 30% to 49%
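PathHunter D2 cells, attached overnight at 37 deg C, received compound in DMSO plus dopamine at EC20 (50 nM final) for 90 min at 37 deg C. Beta-arrestin recruitment was read as luminescence after 1 h with detection reagent at ambient temperature.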
D2 antagonist: antagonizes the human D2 dopamine receptor | P14416 | HEK293 TREx D2 cells, calcium flux, dopamine EC80 | inhibition, % at 10 µM | hit rate 2% among 340,000 | AID 485344; in the data active means inhibition above about 30%; inactive means below that, where a call was filed; further: 0% is about no effect
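Cells plated overnight at 30 C with tetracycline; no-wash calcium dye, 30–90 min RT; 10 s baseline; compound pinned; 180 s read; EC80 dopamine added; another 180 s read.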
D2 ag-1: activates the human D2 dopamine receptor; DiscoveRx PathHunter D2 beta-arrestin, luminescence, 90 min; 100% = 57 uM dopamine signal; P14416; activation, % (no concentration beside the values); hit rate 0.084% among 360,000; in the data active means activation above about 40%; inconclusive means between about 15% and that limit
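Agonist mode: compounds alone added to overnight-plated D2 PathHunter cells for 90 min at 37 C, with 57 uM final dopamine (EC100) defining full response. Beta-arrestin recruitment detected by chemiluminescent reagent, read after 1 h at ambient temperature.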
D2 ag-2: agonists of human D2 dopamine receptor; P14416; HEK293 T-REx D2 cells, calcium flux agonist mode; activation, % at 2 µM; hit rate 0.53% among 340,000; AID 485358;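 active means activation over 3 SD above normal in the single-dose calcium agonist read, cut at about 30% in these data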; further: 0% is about no effect
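Calcium-flux readout, 1 cycle/sec over 180 s following compound pin transfer, in inducible HEK293 Trex D2 cells (force-coupled); dopamine controls included. Positive calcium responses during this window marked compounds as potential agonists.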
D3 ag: activates human D3 dopamine receptor beta-arrestin recruitment. Potency, µM (highest dose often 76.9 µM), inactives show at the highest dose activation, actives largely listed as activators. hit rate 4% among 2,300. shares compounds with D2 ag-2. DiscoveRx D3 beta-arrestin cells, luminescence, 90 min. AID 720506;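 further: potency means the concentration at half of the fitted maximal effect; 100% = dopamine control response; nearly all actives have a fitted effect of over 70% in size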
Target sequence (P35462 whole entry, looked up): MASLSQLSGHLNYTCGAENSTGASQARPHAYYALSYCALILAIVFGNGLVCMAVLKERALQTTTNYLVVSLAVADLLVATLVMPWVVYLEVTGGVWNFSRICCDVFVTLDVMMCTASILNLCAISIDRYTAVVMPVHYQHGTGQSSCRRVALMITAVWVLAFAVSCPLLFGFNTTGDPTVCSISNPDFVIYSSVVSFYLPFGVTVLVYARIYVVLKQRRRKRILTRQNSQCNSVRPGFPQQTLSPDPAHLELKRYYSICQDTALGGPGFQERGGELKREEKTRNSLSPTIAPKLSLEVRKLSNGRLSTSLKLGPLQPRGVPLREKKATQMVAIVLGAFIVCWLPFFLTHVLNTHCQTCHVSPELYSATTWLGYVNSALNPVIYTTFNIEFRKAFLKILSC
D2 ag-3: counter-screen for D3 agonists: human D2 dopamine receptor agonism; shares compounds with D2 ag-2; DiscoveRx PathHunter D2 beta-arrestin, luminescence, 90 min; response scale: percent relative to full dopamine signal; Potency, µM (titrated, usually from 76.9 µM), without a hit: top-dose activation, actives largely listed as activators; hit rate 5.9% among 2,300; further: potency means the concentration at half of the fitted maximal effect; % of control where 0% means no effect; nearly all actives have a fitted effect of over 70% in size
* marks the source's active call; other numbers are inactive results; ? = inconclusive; / = not tested or not shown; ! = a repeat was not active. Unless noted, the call rests on the fitted dose curve; in most records, active means well fitted activation curve with a large enough effect; inconclusive means small, poorly fitted or top-dose-only effect; inactive means flat fitted curve, though single readings scatter.

SMILES	D2 PAM-1	D2 PAM-2	D2 antagonist	D2 ag-1	D2 ag-2	D3 ag	D2 ag-3
CCOc1ccc(/C(C)=N/NC(=O)c2nnn(-c3nonc3N)c2-c2cccs2)cc1	6	-1	2	-3	10	-5%	2%
O=C(Cn1c(=O)cnc2ccccc21)NNC(=O)c1ccc(Cl)cc1	/	-4	/	-2	/	1%	-3%
Cc1ccc(NC(=O)NCCN2CCN(c3ccccc3)CC2)cc1Cl	-26	-27	65*	7	66*	30%	?
Cc1nn(-c2ccccc2)c(-n2cccc2)c1C(=O)N1CCN(c2ccccc2)CC1	-6	/	/	/	0	/	/
CCc1ccc(NC(=O)C(=O)NCCN2CCN(C(=O)c3ccco3)CC2)cc1	-23	20	1	?	67*	5µM*	?
N/C(=N\OC(=O)c1cccc([N+](=O)[O-])c1)c1ccccn1	-1	22	8	?	0	/	/
OC(COC(c1ccccc1)c1ccccc1)CN1CCN(c2ccccn2)CC1 (configuration not stated)	-19	-15	78*	13	77*	4.5µM*	?
COc1cc2c(cc1OC)CN(C(=O)CCCN1C(=O)c3ccccc3C1=O)CC2	3	3	-14	-1	0	/	/
COc1ccc(OC)c(-c2cc(C(=O)NCc3cccs3)no2)c1	-23	-15	24	-2	0	/	/
CCOc1ccc(CCNC(=O)c2ccc3c(c2)c(C)c(C)n3Cc2ccccc2)cc1OCC	0	/	/	/	0	/	/
CCOC(=O)CSc1nnc(CNC(=O)c2cccc(C)c2)n1-c1ccccc1OC	-3	-1	/	0	/	/	/
O=C(c1ccco1)N1CCN(C(=O)C2CCN(S(=O)(=O)c3cccs3)CC2)CC1	-11	-13	-1	-5	1	0%	1%
CCOC(=O)c1cccc(NC(=O)CC2C(=O)N(c3ccc(OC)cc3)C(=O)N2C2CCCC2)c1 (configuration not stated)	12	/	/	/	0	/	/
CCc1cccc(CC)c1NC(=S)NCCc1ccc(O)c(O)c1	-14	-34	25	11	36*	40µM*	?
COc1cccc(-c2nnc3sc(C4CCCCC4)nn23)c1	16	-8	4	-2	1	/	/
O=C(c1ccccc1)N1N=C(C(F)(F)F)CC1(O)c1ccc(F)cc1 (configuration not stated)	8	-4	-27	-3	0	-12%	-1%
CSCCC(NC(=O)c1ccccc1Cl)C(=O)Nc1ccncc1 (configuration not stated)	15	-8	-1	-3	1	1%	?
CCN(CC)c1ccc2cc(C(N)=O)c(=N)oc2c1	2	2	-10	-2	44*	-6%	2%
Cc1ccc(CN2CCN(C(=O)CC(C)C)CC2)cc1	/	7	/	9	/	2%	10%
Cc1ccc(NC(=O)Cn2nc(C)n3cccc3c2=O)c(C)c1	-5	/	/	/	-1	/	/
Cc1ccccc1NC(=O)NCCCN1CCN(c2ccccc2)CC1	-22	-21	79*	?	77*	?	?
CN1CCc2c(sc(/N=C/c3c[nH]c4ccccc34)c2C#N)C1	-26	-20	-6	7	49*	12%	-4%
O=C(NCCN1CCN(c2ccccc2)CC1)C1CCN(S(=O)(=O)c2cccc3nsnc23)CC1	/	-1	55*	?	28	?	22%
Cc1[nH]nc2c1C(c1cccs1)C1=C(CC(C)(C)CC1=O)N2 (configuration not stated)	-6	3	30*	-2	36*	-1%	-4%
OCCSc1ncnc2c1oc1ccccc12	6	-21	7	-2	1	/	/
SMILES	D2 PAM-1	D2 PAM-2	D2 antagonist	D2 ag-1	D2 ag-2	D3 ag	D2 ag-3
Cn1c2ccccc2c2cnn(CC(=O)NCCCN3CCN(c4ccccc4F)CC3)c(=O)c21	-24	-7	63*	3	69*!	13%	26%
OC(COCc1ccc(Cl)cc1)CN1CCN(c2ccccn2)CC1 (configuration not stated)	-24	-1	84*	45*	83*	?	?
CC(C)(C)C1CCC(OCC(O)CN2CCN(c3ccccc3)CC2)CC1 (configuration not stated)	-34	3	74*	?	68*	0.35µM*	?
O=C(c1[nH]nc2c1CCc1ccccc1-2)N1CCN(Cc2ccc3c(c2)OCO3)CC1	-15	-23	71*	?	0	2%	?
COc1ccc(C2CC(O)(c3ccccc3)Oc3cc(OC)cc(OC)c32)cc1 (configuration not stated)	10	2	4	5	0	19%	4%
COc1ccc(C(OCC(O)CN(C)C2CCCCC2)c2ccc(OC)cc2)cc1 (configuration not stated)	-3	-13	24	-4	0	/	/
CC(=O)Nc1ccc(C(=O)OCCCOC(=O)c2ccc(NC(C)=O)cc2)cc1	-14	-13	15	-1	76*	-5%	-4%
O=C(Nc1ccccn1)c1ccc(Cl)c(S(=O)(=O)N2CCOCC2)c1	9	4	4	0	0	/	/
CCCN(CCC)S(=O)(=O)c1ccc(C(=O)OCCN2C(=O)c3cccc4c(N5CCOCC5)ccc(c34)C2=O)cc1	-3	-6	10	2	62*	-4%	0%
CCc1ccc(C2c3c(-c4cc(C)ccc4O)n[nH]c3C(=O)N2Cc2cccnc2)cc1 (configuration not stated)	12	/	/	/	2	/	/
COc1ccc(CCNC(=O)Cc2c(C)c3c(cc(C)c4c(C)coc43)oc2=O)cc1OC	1	/	/	/	0	/	/
Cc1cc(C)c2c(CC(=O)Nc3ccc(S(=O)(=O)N4CCCC(C)C4)cc3)coc2c1 (configuration not stated)	3	/	/	/	2	/	/
Cc1ccc(C(=O)c2oc3ccccc3c2NC(=O)COc2ccccc2Cl)cc1	-2	/	/	/	1	/	/
COc1cc(-c2cc(OC)c3c(C)oc(C)c3c(=O)c2)ccc1OC(=O)c1cccc(C)c1	14	/	/	/	/	/	/
COc1cccc2cc(C(C)N(CCCN3CCOCC3)C(=S)Nc3cccc(C)c3)oc12 (configuration not stated)	-13	-16	14	-6	-1	/	/
O=C(c1ccc(F)c(S(=O)(=O)N2CCOCC2)c1)N(c1ccccc1)c1ccccn1	/	-1	/	-1	/	-7%	?
Cc1ccc(OCC(O)CN2CCN(CCO)CC2)c(C)c1 (configuration not stated)	-1	-3	-8	-1	2	/	/
